Measurements reported in PubChem BioAssay (NCATS).
Records with an inconclusive call do not appear. Active and inactive are the calls of the source. Calls follow the shape of the full dose curve.

Each compound was assayed against Peroxisome proliferator-activated receptor delta (Homo sapiens) (UniProt Q03181) (assay: qHTS assay for small molecule agonists of peroxisome proliferator-activated receptor delta signaling (AID 588534)). Conditions: HEK293T PPARdelta-UAS-bla, beta-lactamase ratio, 18 h; series mostly up to 76.7 µM.
Sequence of Peroxisome proliferator-activated receptor delta (Homo sapiens) (Q03181 whole entry, looked up): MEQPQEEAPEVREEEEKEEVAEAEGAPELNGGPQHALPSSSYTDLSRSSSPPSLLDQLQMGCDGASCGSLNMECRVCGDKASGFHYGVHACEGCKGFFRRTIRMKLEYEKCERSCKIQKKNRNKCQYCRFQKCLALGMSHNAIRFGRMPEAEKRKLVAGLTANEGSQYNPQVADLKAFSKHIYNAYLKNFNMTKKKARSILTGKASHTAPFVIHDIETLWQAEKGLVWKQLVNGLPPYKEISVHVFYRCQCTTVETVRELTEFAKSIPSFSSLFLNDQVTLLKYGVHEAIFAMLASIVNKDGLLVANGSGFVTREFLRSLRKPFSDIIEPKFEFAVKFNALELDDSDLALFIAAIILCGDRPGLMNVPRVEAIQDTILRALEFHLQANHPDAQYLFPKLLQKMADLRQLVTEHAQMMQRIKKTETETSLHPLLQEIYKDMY
Outline: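 Fluorescence from CCF4 substrate cleavage by beta-lactamase reporter, read 2 hrs at RT, measured agonist activity. Compounds were tested with 18 hrs exposure at 37 C. Concentration-response data fitted to Hill equation.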
For NC(=O)NC(N)=O, the outcome was “inactive”.
Cc1ccc([N+](=O)[O-])c(N)c1 was tested, and the outcome was “inactive”.
With CC(C)C(C)C the outcome was “inactive”.
CC(C)CCCCOC(=O)c1ccccc1C(=O)OCCCCC(C)C was tested, and the outcome was “inactive”.
For c1ccsc1, the outcome was “inactive”.
In the case of CC(=O)c1cc(C)oc1C, the outcome is reported as “inactive”.
CCC=O was tested, and the outcome was “inactive”.
CCCCCCC=O was tested, and the outcome was “inactive”.
In the case of N[C@@H]1[C@@H](O)[C@H](O)[C@@H](CO)O[C@H]1O, the outcome is reported as “inactive”.
In the case of CCOc1ccc(NC(C)=O)cc1N, the outcome is reported as “inactive”.
For ClCCCl, the outcome was “inactive”.
In the case of O=C=NC1CCC(CC2CCC(N=C=O)CC2)CC1 (centres undefined), the outcome is reported as “inactive”.
With OCCOCCOCCOCCOCCO the outcome was “inactive”.
In the case of C=C(C)C(=O)OCC[N+](C)(C)C, the outcome is reported as “inactive”.
In the case of O=C1OC(=O)c2c(Br)c(Br)c(Br)c(Br)c21, the outcome is reported as “inactive”.
In the case of NCCCCCCCCCCC(=O)O, the outcome is reported as “inactive”.
CC(=O)OC(C)(C)C1CC=C(C)CC1 (centres undefined) was tested, and the outcome was “inactive”.
With OC1CCCCC1 the outcome was “inactive”.
O=C(Cl)c1ccc([N+](=O)[O-])cc1 was tested, and the outcome was “inactive”.
In the case of C/C=C\c1ccc(OC)cc1, the outcome is reported as “inactive”.
With Clc1nc(Cl)c(Cl)c(Cl)c1Cl the outcome was “inactive”.
With c1c[nH]cn1 the outcome was “inactive”.
For Cc1cccc(C)c1, the outcome was “inactive”.
For OCC(CBr)(CBr)CBr, the outcome was “inactive”.
In the case of CCCCCCCCO, the outcome is reported as “inactive”.
For C=CC(=O)OCCOc1ccccc1, the outcome was “inactive”.
For O=[N+]([O-])c1ccc(F)cc1F, the outcome was “inactive”.
In the case of O=C(OCC1CCC2OC2C1)C1CCC2OC2C1 (centres undefined), the outcome is reported as “inactive”.
CCCCCNCCCCC was tested, and the outcome was “inactive”.
With C1CCCNCC1 the outcome was “inactive”.
In the case of Nc1ccc2c(c1)C(=O)c1ccccc1C2=O, the outcome is reported as “inactive”.
In the case of CCCCCc1ccc(N)cc1, the outcome is reported as “inactive”.
In the case of O=[N+]([O-])c1cccc(I)c1, the outcome is reported as “inactive”.
In the case of CCOC(=O)C(C)C(C)=O (centres undefined), the outcome is reported as “inactive”.
